# This is a sample that favours compounds with a hit; in the whole collection about 1.5% have one here.
# Insulin prom inh = inhibitors of insulin promoter-driven GFP, primary screen, imaging, TRM-6 cells (human fetal islet line), eGFP reporter, cell count; 130,000 compounds, 0.9% hits; AID 1273, 2008; inhibition, % at 2 µM; reporter expression induced with tamoxifen;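 active = inhibition above the mean plus 3 SD, with well images judged a real hit on visual review, cut at about 60% in these data, passing the limit was not always enough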
# S1P3 antagonist = S1P3 receptor antagonists, primary screen, cell-based; inhibition, % at 4.98 µM; CHO S1P3 NFAT-BLA reporter, FRET fluorescence, antagonist mode; 170,000 compounds, 0.27% hits; AID 485, 2006;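 active = inhibition above the plate cutoff, the mean inhibition of test wells on that plate plus 3 SD, cut at about 28% in these data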;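 note: cells challenged with S1P at its EC80 of 0.8 µM; blue over green emission ratio from cleaved BLA substrate after 4 h stimulation; 0% = S1P-stimulated wells and 100% = unstimulated DMSO-only wells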
# Ins promoter up = insulin promoter activators in MIN6 cells, imaging, high-content screening, mouse beta cells | z-score at 5 µM | MIN6 insulin promoter-GFP reporter; active compounds read high | 190,000 compounds, 0.3% hits | AID 1625, 2009;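 active = z-score above 3 at 5 µM with at least 500 cells counted in the well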
# S1P4 ag = S1P4 receptor agonists, primary screen, cell-based | 220,000 compounds, 0.35% hits | activation, % at 4.98 µM | S1P4-expressing cell line, agonist reporter assay | Sphingosine 1-phosphate receptor 4 (Homo sapiens), O95977 | AID 1509, 2009; in the data active = activation above about 11%;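 note: 0% = DMSO vehicle and 100% = reference agonist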
# Target sequence (O95977 whole entry, looked up): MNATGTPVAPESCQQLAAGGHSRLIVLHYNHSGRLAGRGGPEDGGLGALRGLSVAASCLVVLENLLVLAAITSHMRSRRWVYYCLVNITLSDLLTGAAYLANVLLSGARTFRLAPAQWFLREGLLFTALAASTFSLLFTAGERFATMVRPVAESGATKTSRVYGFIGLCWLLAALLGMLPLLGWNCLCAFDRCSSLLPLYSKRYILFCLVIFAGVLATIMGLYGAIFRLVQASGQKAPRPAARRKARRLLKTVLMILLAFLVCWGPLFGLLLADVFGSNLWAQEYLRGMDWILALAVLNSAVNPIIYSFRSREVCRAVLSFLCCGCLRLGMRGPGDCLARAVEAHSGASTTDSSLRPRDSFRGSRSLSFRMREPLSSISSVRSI
# S1P4 antagonist = S1P4 receptor antagonists, primary screen, cell-based; S1P4-expressing cells, antagonist mode, reporter read-out; AID 1510, 2009; inhibition, % at 4.98 µM; 220,000 compounds, 0.26% hits; in the data active = inhibition above about 29%;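 note: 0% = wells stimulated with agonist and 100% = vehicle wells without agonist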
# Hsp70 activator = Hsp70 transcriptional activators, primary screen, cell-based, HeLa, Hsp70 promoter luciferase, luminescence, 10 µM; HeLa Hsp70 promoter luciferase reporter; scaled: vehicle 0, proteasome-inhibitor control 100%; activation, % at 10 µM; 200,000 compounds, 0.04% hits;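 active = activation above the mean across all tested compounds plus 3 SD, cutoff set per campaign, cut at about 5.5% in these data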;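 note: 100% = MG132 at 30 µM as the positive control and 0% = DMSO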
# S1P4 ag conf = S1P4 receptor agonists, retest, confirmation, cell-based, high throughput. shares compounds with S1P4 ag. S1P4 agonist cell-based reporter assay. activation, % at 4.98 µM. 740 compounds, 7% hits. AID 1523, 2009; in the data active = activation above about 12%;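 note: 0% = vehicle and 100% = full reference agonist response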
# S1P1 ag = S1P1 receptor agonists, human, counter-screen for S1P4 agonist project, cell-based. shares compounds with S1P4 ag. S1P1 agonist cell-based assay, activation. activation, % at 4.98 µM. 740 compounds, 4% hits. AID 1563, 2009; in the data active = activation above about 21%;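 note: 0% = vehicle wells and 100% = reference agonist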
# Numbers without * were called inactive; ? = inconclusive; . = no result given.
SMILES,Insulin prom inh,S1P3 antagonist,Ins promoter up,S1P4 ag,S1P4 antagonist,Hsp70 activator,S1P4 ag conf,S1P1 ag
Cc1cccc(C(=O)NNc2ncnc3c2cnn3C)c1,8.3,-14.7,-0.65,14.8*,-7.9,0.4,-1.5,2.7
CCOC(=O)C1C(=O)N(C(=O)c2cncc(Br)c2)CC1c1ccccc1 (stereo not given),.,4.3,0.81,19.8*,-8.3,-0.2,-2.1,3.1
O=C(Nc1c2c(nc3ccccc13)CCCC2)c1ccccc1Cl,-17.6,-12.2,-0.02,-0.7,1.1,-0.3,.,.
COc1ccc(C(=O)Nc2cccc(C(C)=O)c2)cc1S(=O)(=O)N1CCOCC1,-36.4,-15.6,0.55,24.3*,-2.5,0.1,-1.1,-11.9
O=C(c1ccc(Cl)cc1)N1CCCCC(Cl)C1=O (stereo not given),11.1,8.6,-0.17,-2.2,-6.8,-0.2,.,.
CCOC(=O)N1CCC(NC(=O)c2ccc(CS(=O)(=O)c3ccc(OC)cc3)o2)CC1,.,-23.4,-0.35,3.3,-15.8,-0.1,.,.
COC(=O)c1ccc(NC(=O)CN(Cc2ccc(Cl)cc2)S(C)(=O)=O)cc1,28.6,.,.,-0.7,-7.4,-0.2,.,.
COc1ccc(NC(=O)C(c2ccccc2)N(C)C(=O)c2ccc(=O)[nH]c2)cc1 (stereo not given),-14.8,2.1,-0.13,-0.1,-15.2,-0.5,.,.
Cc1cc(=O)oc2cc3c(cc12)OCCO3,-28.1,-11.9,-0.96,-0.3,-13.0,-0.1,.,.
Cc1ccoc1C(=O)N1CCCC(CCC(=O)N2CCN(c3ccccn3)CC2)C1 (stereo not given),.,3.8,.,0.2,-2.3,0.2,.,.
COc1ccc(-c2cc(C(=O)NNC3=NCCC3)c3c(C)nn(-c4ccccc4)c3n2)cc1,.,1.3,-0.47,0.1,-1.8,-0.2,.,.
CN(Cc1cc(=O)n2ccsc2n1)C1CCCCC1,.,3.9,-0.63,92.9*,0.1,-0.1,-1.6,2.7
COc1ccccc1OCCC(=O)N1CCN(c2ccccc2OC)CC1,.,-1.3,-0.21,0.5,-16.2,.,.,.
CC(C)c1nc(SCC(=O)Nc2ccc([N+](=O)[O-])cc2Br)n[nH]1,.,-3.4,0.55,67.9*,-11.4,0.0,-2.2,2.9
Cc1ccc(-c2nnc(SCCC(=O)N3CCOCC3)o2)cc1,11.1,-15.1,-0.26,1.6,-23.8,-0.3,.,.
Cc1ccc(CN=C(Nc2ccccc2)NC2CCCCC2)cc1,.,6.3,-1.15,0.4,-0.1,-0.1,.,.
CCCOC(=O)c1ccc(NC(=O)C(CC)CC)cc1,-31.2,5.9,0.08,0.4,-16.4,-0.2,.,.
O=C(CN1CCC(Cc2ccccc2)CC1)Nc1ccc2c(c1)OCCO2,-1.4,.,-1.25,412.6*,-5.3,-0.4,-1.5,-9.1
COc1ccc(OCCSc2nc(-c3ccccc3)cc(=O)[nH]2)cc1,.,-12.2,0.43,31.1*,-4.1,-0.4,-2.2,-1.9
Cc1ccc(C(=O)O/N=C(\N)c2cccc([N+](=O)[O-])c2)cc1,-10.0,.,1.92,-0.2,-23.6,0.6,.,.
COc1ccc(C(=S)Nc2ccc(C)cc2)cc1,.,.,0.51,0.9,5.1,-0.1,.,.
O=C(O)c1ccc(N2C(=O)/C(=C/C=C/c3ccccc3)SC2=S)cc1,.,1.3,-0.51,15.2*,-0.4,-0.2,-2.3,0.0
O=C(NCCC1=CCCCC1)C1CCN(C(=O)Cc2ccccc2)CC1,.,-1.5,0.3,-0.5,-0.3,-0.5,.,.
CC1(C)Cc2nc3nc(SCC(=O)Nc4ccccc4)nc(N)c3cc2CO1,.,13.9,-0.09,-2.3,-9.5,0.1,.,.
O=C(COC(=O)c1cn(-c2ccccc2)nc1-c1cccs1)NC1CC1,8.3,23.0,0.87,33.9*,-8.6,-0.5,-2.3,-11.7
SMILES,Insulin prom inh,S1P3 antagonist,Ins promoter up,S1P4 ag,S1P4 antagonist,Hsp70 activator,S1P4 ag conf,S1P1 ag
COc1ccc(NC(=O)CSc2nc3c(c(=O)n2-c2ccc(F)cc2)SCC3)c(OC)c1,53.9,19.0,-0.8,13.1*,-18.4,0.7,-2.0,-9.0
O=C(CN1CCN(CC(=O)Nc2ccccc2Cl)CC1)Nc1ccc2c(c1)OCCO2,21.4,-44.5,1.22,0.8,-16.6,-0.3,.,.
C=C(C)CNC(=S)Nc1cccc(N)n1,.,-9.6,-0.52,-1.6,-12.4,-0.2,.,.
COc1ccc(CCNC(=O)COC(=O)C23CC4CC(CC(C4)C2)C3)cc1,-14.3,-2.8,0.12,11.1*,-2.7,-0.1,0.4,-4.9
CCOc1ccc(-c2nnn(CC(=O)NCc3ccco3)n2)cc1,11.8,21.6,0.15,0.7,-10.4,-0.3,.,.
CC(=O)Nc1ccc(NC(=O)c2oc3cc(C)c(C)cc3c2C)cc1,.,-11.1,0.23,11.6*,-8.7,-0.3,-1.8,-1.0
COC(=O)C1CCCN1C(=O)COc1ccc(Cl)cc1Br (stereo not given),15.4,-8.8,-0.01,0.0,-13.7,-0.1,.,.
COC(=O)c1sccc1NC(=S)N1CCN(c2cccc(C)c2C)CC1,-17.2,1.2,-0.28,22.6*,-11.2,-0.1,-2.1,3.8
O=c1c(Cl)c(Cl)cnn1Cc1nnc(-c2ccccc2Br)o1,.,-4.7,?,-0.8,-5.9,1.2,.,.
O=C(Cc1cccs1)Nc1ccccc1C(=O)O,18.4,-22.2,.,117.4*,-10.8,-0.2,-1.6,4.8
Cc1nc(-c2cccc(NS(=O)(=O)c3cccc4ccccc34)c2)cs1,7.1,.,-0.43,12.3*,4.0,-0.1,-2.0,4.2
CCCCCOC(=O)C(C)Sc1n[nH]c(=O)[nH]c1=O (stereo not given),.,-18.6,0.21,-1.0,2.6,-0.1,.,.
Cc1cc(-c2nnc(SCC(=O)Nc3ccccc3Cl)n2C)no1,.,1.4,0.45,-1.8,7.0,.,.,.
O=C(Cn1cnc2cc([N+](=O)[O-])ccc2c1=O)Nc1ccc2c(c1)OCO2,23.5,4.6,0.49,24.0*,10.2,-0.2,-2.3,-5.3
c1ccc(CC2CCCNC2)cc1 (stereo not given),.,-5.1,0.89,49.4*,-4.1,0.1,0.6,8.9
CCS(=O)(=O)N1CCN(C(=O)c2cc(OC)cc(OC)c2)CC1,35.7,0.0,-0.64,-1.9,-20.8,-0.2,.,.
O=C(Nc1nc2ccc(Cl)cc2s1)[C@@H]1CCCN1C(=O)c1cccs1,16.7,20.9,0.02,0.6,3.9,-0.3,.,.
Cc1ccc2[nH]c3c(NCCCN4CCCC4=O)ncnc3c2c1,54.5,6.5,-0.19,0.2,7.6,-0.4,.,.
Cc1onc(C(=O)N2CCOCC2)c1[N+](=O)[O-],.,-4.4,-0.55,19.4*,4.2,-0.2,-2.8,2.7
CC(=O)Nc1nc(C(=O)Nc2c(C)n[nH]c2C)cs1,.,-4.2,2.11,14.1*,-23.1,-0.1,-1.6,2.1

# Source: PubChem (several laboratories)
